Hit rate of the full screen: of about 390,000 compounds, about 2,200 (0.56%) were called active. Another 3% or so got no clear call; they are omitted. Calls come from the whole dose curve; as a rule, active = well fitted inhibition curve with a large enough effect; inconclusive = small, poorly fitted or top-dose-only effect; inactive = no such curve, though single readings can be large or run the other way. Many of the other results were omitted from the sample, so actives are more common in it than they were.
Biological target: Chromobox protein homolog 1 (Homo sapiens) (UniProt P83916)
Assay: HTS for Inhibitors of HP1-beta Chromodomain Interactions with Methylated Histone Tails; note: nearly all actives have a fitted effect of over 70% in size
Conditions: AlphaScreen HP1-beta / biotin-H3K9me3 peptide binding; series mostly up to 114 µM; activity change, negative = inhibition: at the top concentration
How it was run: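 AlphaScreen: HP1-beta (50 nM) preformed 30 min with biotin-H3(1-18)K9me3 peptide (50 nM) in PBS pH 7.4, 0.01% Tween-20. Compound added for 30 min at RT, then streptavidin donor/nickel chelate acceptor beads (10 ug/mL) for 30 min.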
Potency is the fitted concentration of half-maximal effect.

Sequence of Chromobox protein homolog 1 (Homo sapiens) (P83916 whole entry, looked up): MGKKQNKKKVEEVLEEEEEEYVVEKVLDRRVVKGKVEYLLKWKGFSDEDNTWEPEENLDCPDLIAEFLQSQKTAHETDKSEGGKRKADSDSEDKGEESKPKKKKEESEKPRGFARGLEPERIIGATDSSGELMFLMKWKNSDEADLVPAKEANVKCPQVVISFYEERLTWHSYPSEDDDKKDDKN

Compound | activity change, negative = inhibition | Potency
O=C(c1ccc2c(=O)n(Cc3ccco3)c(=S)[nH]c2c1)N1CCCC1 | 15.8% (inactive) | –
CCN1/C(=C/C(=S)Nc2ccccc2)Sc2ccccc21 | – | 50.1 µM (active)
Cc1ccc2c(c1)N(C(=O)Nc1ccc(Br)cc1F)CCO2 | 11.8% (inactive) | –
COc1ccc(Cc2nc3ccc(C(=O)NCc4ccccc4C)cc3o2)cc1 | 25.6% [at 57 µM] (inactive) | –
CCc1nc2nc(C)cc(Nc3ccc(F)c(Cl)c3)n2n1 | 26.4% (inactive) | –
COc1ccc(N2CCC(N3CCN(C)C(CCO)C3)CC2)cc1 (stereo unspecified) | 54.7% (inactive) | –
O=C(O)C1CCN(c2ccc([N+](=O)[O-])cc2[N+](=O)[O-])CC1 | -25.7% (inactive) | –
COc1cc(/C=C2/SC(=S)N(Cc3ccccc3)C2=O)cc(OC)c1O | – | 20 µM (active)
COc1ccc(CNC(=O)CSCc2nc(-c3ccccc3F)oc2C)cc1 | 37.2% (inactive) | –
Cc1cc(C)cc(OC(C)C(=O)Nc2nc3c(s2)CCCC3)c1 (stereo unspecified) | -9.84% (inactive) | –
COc1ccc(Cn2c(=O)sc3ccccc32)cc1OC | 19.8% (inactive) | –
O=C(NC1=CC(=O)c2ccccc2C1=O)c1ccccc1 | – | 22.4 µM (active)
Cc1cccc(N2CCN(C(=O)c3ccccc3NC(=O)C3CCCCC3C(=O)O)CC2)c1 (stereo unspecified) | 23.8% (inactive) | –
Oc1ccc(Cl)cc1C1C=C(c2ccc3c(c2)OCO3)NC(c2c(F)cccc2Cl)N1 (stereo unspecified) | 14.7% (inactive) | –
COc1ccc(Cl)cc1S(=O)(=O)N1CCC(c2ccncc2)CC1 | 54.6% (inactive) | –
Cc1cc(=O)n(C)c(=O)n1CCCNc1ccccc1 | – | 56.2 µM (active)
COc1ccc(N2CCN(S(=O)(=O)c3cc(Br)cnc3N)CC2)cc1 | 21.5% (inactive) | –
COc1ccc(CN(Cc2ccccc2)C(=O)c2ccc(O)cc2)cc1COc1ccc(NC(C)=O)cc1 | -7.39% (inactive) | –
CN(C)c1ccc(Nc2c3c4c(cccc4n(C)c2=O)C(=O)c2ccccc2-3)cc1 | – | 4.47 µM (active)
Cc1ccc(CNC(=O)CCc2c(C)nn(-c3ccc(N4CCCC4)nn3)c2C)cc1 | 134% (inactive) | –
CCOC(=O)N1CCc2c(sc3c2c(=O)n(-c2ccc(CC)cc2)c(=O)n3C)C1 | 46.1% (inactive) | –

Compound | activity change, negative = inhibition | Potency
CCOC(=O)C1=C(c2ccc(OC)cc2)C(=O)c2ccccc2C1=O | – | 31.6 µM (active)
Cc1ccccc1CSc1nc(-c2ccccc2)nc2c1Cc1c(CO)cnc(C)c1O2 | 58.3% (inactive) | –
COc1cc(/C=C/C(=O)OCC(=O)Nc2cccc(Oc3ccccc3)c2)ccc1O | -1.38% (inactive) | –
COc1ccccc1N1CCN(C(CNC(=O)C(=O)NCc2ccc(C)cc2)c2cccnc2)CC1 (stereo unspecified) | 40.3% (inactive) | –
Cc1ccc(Cl)cc1NC(=O)/C(C#N)=C\c1cn(Cc2ccc(F)cc2)c2ccccc12 | 6.98% (inactive) | –
Cc1ccc(NC(=O)C(=O)NCC(c2cccnc2)N2CCOCC2)cc1 (stereo unspecified) | 36.9% (inactive) | –
CCCNC(=O)C1CCC(Cn2c(=O)c3sccc3n(Cc3ccccc3F)c2=O)CC1 (stereo unspecified) | 63.9% (inactive) | –
CCN(Cc1ccccc1)S(=O)(=O)c1ccc2c(c1)CCCN2C(C)=O | 17.3% [at 57 µM] (inactive) | –
Cc1cc(NS(=O)(=O)c2ccc(NC(=O)c3ccccc3C)cc2)nc(C)n1 | 30.7% (inactive) | –
CCC(=O)N1CCc2cc(S(=O)(=O)NC(C(=O)Nc3ccc(C(C)=O)cc3)C(C)C)ccc21 (stereo unspecified) | 22.5% (inactive) | –
O=C(NC(=O)c1ccccc1N1CCCCC1)Nc1ccc(Br)cc1 | 32.7% (inactive) | –
COc1cccc(-c2nc(CS(=O)(=O)CC(=O)N3CCN(c4cc(C)ccc4C)CC3)c(C)o2)c1 | 15.8% (inactive) | –
COc1ccc(S(=O)(=O)NC(C)C(=O)N2CCCCCC2)cc1 (stereo unspecified) | 22.8% (inactive) | –
Cc1ccccc1Nc1c([N+](=O)[O-])ccc2nonc12 | -5.21% (inactive) | –
O=C1Cc2cc(S(=O)(=O)Nc3ccc(OC(F)(F)F)cc3)cc3c2N1CCC3 | 43.4% (inactive) | –
CCOc1ccc(CNC(=O)Cn2cc3c(n2)-c2c(oc(C(=O)N4CCCC4)c2C)CC3)cc1 | 34.9% (inactive) | –
O=C(C1CCC1)N1CCN(S(=O)(=O)c2ccc([N+](=O)[O-])cc2)CC1 | 31.4% (inactive) | –
Cc1c(NC(=O)c2cc(=O)c3ccccc3o2)c(=O)n(-c2ccccc2)n1C | 25.2% (inactive) | –
CC(C)Cn1c(=O)c2ccccc2n2c(-c3cccc(Cl)c3)nnc12 | -1.29% (inactive) | –
Cc1ccc(-c2ccc(CCC(=O)O)n2-c2ccc(C(N)=O)cc2)cc1 | 6.36% (inactive) | –
Cc1ccc(NC(=O)C2CCN(S(=O)(=O)c3cc(-c4noc(C)n4)ccc3C)CC2)c(C)c1 | 46.4% (inactive) | –

Compound | activity change, negative = inhibition | Potency
Cc1ccc(Nc2cc(C)nc3c(C)ccc([N+](=O)[O-])c23)cc1 | – | 22.4 µM (active)
CC(C)OC(=O)c1cc(NC(=O)C2C3CCC(O3)C2C(=O)O)cc(C(=O)OC(C)C)c1 (stereo unspecified) | 38.1% (inactive) | –
COc1ccc(-c2nc(SCC(=O)N3CCCCC3C)n[nH]2)cc1 (stereo unspecified) | 35.3% [at 57 µM] (inactive) | –
COc1ccc(-c2nc(=N)sn2-c2ccccc2)cc1 | – | 14.1 µM (active)
Cc1ccc(CN2COc3cc(C)c4c(oc(=O)c5ccccc54)c3C2)cc1 | 32.2% (inactive) | –
O=C(NCC1CC1)C1(C(F)(F)F)C/C(=C\CCO)CCCO1 (stereo unspecified) | -2.38% (inactive) | –
CCOC(=O)c1c(C)oc2nc(C)nc(Nc3ccc(CC)cc3)c12 | 31.5% (inactive) | –
Cc1ccc(NC(=O)NC(C)c2c(-n3cccc3)sc(C)c2C)c(C)c1 (stereo unspecified) | 15.9% (inactive) | –
Cc1n[nH]c(=O)n1-c1ccc(Oc2ccccc2)cc1 | 21% (inactive) | –
CN(C)c1ccc(C(CC(=O)O)C(=O)O)cc1 (stereo unspecified) | 3.78% (inactive) | –
COc1ccc(C2/C=C\CN(Cc3ccco3)C(C)C(=O)N2Cc2ccc(F)cc2)cc1 (stereo unspecified) | 12.8% (inactive) | –
Cc1sc(NC(=O)C2C3CCC(O3)C2C(=O)O)c(C(=O)OC(C)C)c1-c1ccc(Cl)cc1 (stereo unspecified) | – | 4.47 µM (active)
COc1ccc(CNC(=O)CCc2c(C)nn(-c3ccc(N4CCCC4)nn3)c2C)cc1 | 59.8% (inactive) | –
COCCNc1ncnc2c1c(-c1ccccc1)cn2-c1ccc(C)c(Cl)c1 | 28.5% (inactive) | –
C=CCN(CC=C)CCOc1ccccc1[N+](=O)[O-] | – | 39.8 µM (active)
COc1cccc(NCCC(=O)c2cccc([N+](=O)[O-])c2)c1 | – | 79.4 µM (active)
Cc1cc2c(cc3c(SCc4cccc(Cl)c4)nnc(C)n32)o1 | -21.8% (inactive) | –
CC1CCc2noc(NC(=O)c3ccc([N+](=O)[O-])cc3)c2C1 (stereo unspecified) | 61.7% (inactive) | –
Cc1ccccc1C(=O)Nc1ccc(N2CCCCCC2)cc1 | – | 35.5 µM (active)
